Test results published in the supplement of paper PMC6555819.

Legend:
Experiment in all cases: PBM binding z-score (relative to random genomic background probes); higher = stronger binding; sequences stand for … in GC…GCGATTGACAGCGTAGAATGAAGG
[1] = tested on: FXR:RXRa (NR concentration 270 nM, RXRa partner concentration 90 nM)
How it was run: (§1)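 Binding z-scores were set against random background probes. The data came from custom Agilent 4×180K protein-binding microarrays carrying double-stranded probes with 34-nt variable regions, incubated 1 h with ligand-free nuclear receptor dimers. Partner-specific antibodies detected binding, and scanned fluorescence was regression-normalized.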

[2] = tested on: LXRa:RXRa (NR concentration 270 nM, RXRa partner concentration 90 nM)
How it was run: as §1

[3] = tested on: LXRa homodimer (NR concentration 270 nM)
How it was run: as §1

[4] = tested on: LXRb:RXRa (NR concentration 270 nM, RXRa partner concentration 90 nM)
How it was run: as §1

[5] = tested on: LXRb homodimer (NR concentration 270 nM)
How it was run: as §1

[6] = tested on: PPARa:RXRa (NR concentration 270 nM, RXRa partner concentration 90 nM)
How it was run: as §1

[7] = tested on: PPARg:RXRa (NR concentration 180 nM, RXRa partner concentration 90 nM)
How it was run: as §1

[8] = tested on: PPARg:RXRa 270nM:90nM, anti-RXR (NR concentration 270 nM, RXRa partner concentration 90 nM)
How it was run: as §1

[9] = tested on: PPARg:RXRa 30nM:10nM, anti-RXR (NR concentration 30 nM, RXRa partner concentration 10 nM)
How it was run: as §1

[10] = tested on: PPARg:RXRa 90nM:30nM, anti-RXR (NR concentration 90 nM, RXRa partner concentration 30 nM)
How it was run: as §1

Row | Sequence | PBM binding z-score [1] | PBM binding z-score [2] | PBM binding z-score [3] | PBM binding z-score [4] | PBM binding z-score [5] | PBM binding z-score [6] | PBM binding z-score [7] | PBM binding z-score [8] | PBM binding z-score [9] | PBM binding z-score [10]
1 | GCTAGCAGTCCATTTGGGTCACTCAATGACGGGC | 0.123 | -0.125 | -0.706 | -0.0386 | -0.905 | 0.937 | 0.41 | 0.105 | -0.37 | -0.0818
2 | TCTGCTAGGTCAGTTGGTCATCTAACGAGCTGCC | 1.16 | 0.727 | -0.519 | 0.51 | 0.317 | 1.66 | 0.954 | 2.16 | 1.52 | 2.1
3 | CAAATTAGGTCACGAAAGGTCAAAGTCGAATGAC | 7.62 | 8.19 | 7.52 | 7.45 | 3.07 | 6.87 | 10.1 | 8.6 | 6.67 | 8.69
4 | ACAGACAGGTGAGTGAAGGTATCTCAGCTGGACG | -0.3 | -0.499 | -0.504 | -0.625 | -0.39 | 0.116 | 0.581 | -0.119 | 0.319 | -0.0281
5 | TCTAGTTGGTCACAGAGGTCACACACGACGGGTA | 4.73 | 4.98 | 3.92 | 4.46 | 1.51 | 4.84 | 4.45 | 5.18 | 4.12 | 5.26
6 | CGTCCAAGGTCAATGATAGGTCAGTGAAAGCATT | 6.83 | 6 | 2.8 | 4.83 | 0.895 | 5.41 | 3.87 | 4.8 | 1.74 | 3.35
7 | GGTATTAGTTGAAAGGGCAACCGAATGATTCTCG | 1.14 | 1.49 | 1.06 | 1.41 | 0.907 | 2.66 | 3.26 | 5.07 | 3.13 | 4.79
8 | TGTCAAAGTTCAAAGCTAACGTAAGTATCCACAC | 6.52 | 6.15 | 3.83 | 4.14 | 1.86 | 5.22 | 7.92 | 7.25 | 4.27 | 7.06
9 | TCAGACAGGTGAAGGTAACTTAGGTACGCAGTCG | 1.16 | 2.01 | -0.079 | 1.41 | -0.0603 | 1.46 | 0.846 | 2.45 | 4.08 | 3.11
10 | TATGCTAGGTCAACGATGGTCAGCTAATCTGCTA | 3.36 | 4.53 | 2.1 | 2.25 | 0.889 | 3.37 | 2.89 | 2.78 | 0.716 | 1.87
11 | GGGACGAGGGCAAAGTTGATAGCATCTGTCGACG | 1.7 | 1.11 | -0.058 | 1.41 | 0.182 | 3.68 | 6.58 | 6.7 | 5.3 | 6.62
12 | TCTAGTTGGTCAAAGGTCAGACACTCGAAATGCG | 4.59 | 4.69 | 2.66 | 4.41 | 1.43 | 5.67 | 11.3 | 9.55 | 11.6 | 11.6
13 | TTACCAAGGTGAGGTGAGGTCGTTGATCCAACTC | 2.75 | 1.64 | -0.251 | 1.2 | -0.802 | 2.03 | 0.585 | 1.25 | 0.427 | 0.705
14 | CCTAGCAGGCTAATCTGGGTCACTCAAGGCTTGA | 0.577 | 3.74 | 0.0725 | 1.2 | -0.635 | 3.14 | 2.13 | 2.31 | 0.292 | 1.49
15 | CCTACTGGGCCAAAAAGGTCATCGATGCCGATAA | 3.69 | 4.2 | 2.69 | 4.33 | 0.178 | 4.93 | 4.32 | 4.61 | 2.07 | 4.04
16 | CGTACTGGGCCAAAAAGGTCATTGATGCCGATAA | 3.72 | 4.43 | 2.93 | 4.25 | 0.293 | 4.69 | 3.65 | 4.22 | 1.71 | 3.72
17 | ATACCAGGGTGATCGTGAGGTCGTTGATACTAAC | 1.34 | 1.44 | 0.904 | 1.5 | 0.0794 | 1.82 | 0.781 | 0.722 | 0.104 | 0.486
18 | TTATATAGGTAAAGGTGAAAGTCGAACGATATGA | 1.14 | 1.34 | 0.121 | 1.2 | 0.294 | 4.2 | 6.76 | 6.26 | 4.77 | 6.33
19 | TCAGACAGGTGAAGGTAACTCAAGTACGCAGTCG | 1.22 | 2.77 | 0.105 | 1.47 | 0.174 | 1.33 | 0.828 | 2.07 | 4.18 | 3.03
